Screens: PubChem BioAssay, several laboratories
Rows were chosen to be rich in hits. Some 5.4% of all compounds tested hit in one or more screens of this group.
GAA850 FXN act – FXN promoter activators, primary screen, cell-based, luciferase luminescence, HEK293 lucGAA850. HEK293 lucGAA850 FXN promoter luciferase reporter, 24 h; percent of 10 µM SAHA response. activation, % at 6 µM. 360,000 compounds, 0.56% hits. AID 540364, 2011;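 active means activation above the average of all compounds screened plus 3 SD, cutoff fixed separately per campaign, cut at about 7.5% in these data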;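 further: 0% = DMSO wells and 100% = 10 µM SAHA wells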
AHR act – AHR activators, primary screen, cell-based, luminescence, luciferase reporter, human; Aryl hydrocarbon receptor (Homo sapiens), P35869; AHR-responsive luciferase reporter cells; activation, % at 5 µM; 320,000 compounds, 2.5% hits; AID 2796, 2010; in the data active means activation above about 47%;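 further: 0% = vehicle wells and 100% = reference agonist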
Target sequence (P35869 whole entry, looked up): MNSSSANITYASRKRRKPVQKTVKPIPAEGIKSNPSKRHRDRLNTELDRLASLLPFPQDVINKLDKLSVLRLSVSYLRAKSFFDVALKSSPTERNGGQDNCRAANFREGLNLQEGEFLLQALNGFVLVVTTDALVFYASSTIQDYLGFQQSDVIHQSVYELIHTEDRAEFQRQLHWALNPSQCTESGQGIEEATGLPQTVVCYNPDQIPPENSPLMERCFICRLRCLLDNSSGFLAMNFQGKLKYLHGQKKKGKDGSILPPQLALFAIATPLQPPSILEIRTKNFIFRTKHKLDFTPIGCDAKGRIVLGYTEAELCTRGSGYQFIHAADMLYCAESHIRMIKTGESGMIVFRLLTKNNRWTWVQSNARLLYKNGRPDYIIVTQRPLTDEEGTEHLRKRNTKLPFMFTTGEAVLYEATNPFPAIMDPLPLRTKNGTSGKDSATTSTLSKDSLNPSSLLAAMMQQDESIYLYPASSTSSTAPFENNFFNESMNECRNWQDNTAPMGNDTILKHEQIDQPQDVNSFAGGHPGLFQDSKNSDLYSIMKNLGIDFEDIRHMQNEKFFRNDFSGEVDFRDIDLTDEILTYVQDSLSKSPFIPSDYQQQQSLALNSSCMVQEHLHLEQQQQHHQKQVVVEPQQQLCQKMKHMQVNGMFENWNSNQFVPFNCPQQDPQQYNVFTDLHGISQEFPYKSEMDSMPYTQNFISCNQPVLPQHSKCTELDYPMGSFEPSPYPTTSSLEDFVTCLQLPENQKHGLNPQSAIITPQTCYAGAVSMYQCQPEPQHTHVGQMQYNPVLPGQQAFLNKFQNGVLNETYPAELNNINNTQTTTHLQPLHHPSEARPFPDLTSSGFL
HSF1 activator – HSF-1 activators, primary screen, NIH3T3-HGL cells, MG132 stress, luminescence, single point; NIH3T3-HGL HSF-1 luciferase reporter, 8 h; 100% = twice DMSO control signal; activation, % at 9 µM; 300,000 compounds, 1.7% hits;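 active means mean replicate activation of at least 50% with a set share of replicates each reaching 50%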;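 further: 0% = median of the neutral control wells and 100% = twice that signal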
HSF1 inh – HSF1 inhibitors in luciferase reporter cells, primary screen, cell-based, NIH3T3, luminescence; 300,000 compounds, 0.77% hits; NIH3T3-HGL HSE-luciferase, MG132-induced, luminescence 8 h; stronger effect = lower value; activity change, negative = inhibition, % at 7.5 µM (by protocol);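 active means more than half of replicate wells show activity change below -50%, luminescence cut by over half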;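 further: luciferase reports HSF-1 transcriptional activity via heat shock element; 0% = median of DMSO wells and -100% = zero luminescence signal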
NR0B1 inh – DAX1 (NR0B1) inhibitors, primary screen, cell-based, HEK293, Gal4-DAX1, luciferase luminescence; Nuclear receptor subfamily 0 group B member 1 (Homo sapiens), P51843; 340,000 compounds, 0.99% hits; HEK293 Gal4-DAX1 luciferase reporter; inhibition, % at 6.75 µM; AID 504766, 2011;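 active means inhibition above the mean over all tested compounds plus 3 SD, cut at about 4.2% in these data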;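 further: 0% = DAX1-transfected cells with DMSO and 100% = empty-vector control cells with DMSO; inhibition shows as a rise in luminescence from relieved DAX1 repression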
An asterisk follows results filed as active; . = no result shown.

SMILES	GAA850 FXN act	AHR act	HSF1 activator	HSF1 inh	NR0B1 inh
COC(=O)c1ccc(NC(=O)CSc2ccccn2)cc1	2	-3	23	0	-2
FCCCOc1ccc(-c2ccnc(-c3ccccc3)n2)cc1	3	52*	15	9	1
COC(=O)c1cnc(N2CCCN(S(=O)(=O)c3ccc(C(F)(F)F)cc3)CC2)nc1C(F)(F)F	2	-2	53*	15	-2
Cc1ccccc1/C=N\NC(=O)c1ccccc1-n1cccc1	2	68*	14	7	2
O=C(NCCc1ccccc1)c1ccccc1C(=O)NCCc1ccccc1	1	70*	25	11	.
O=C(Nc1ccc(Cc2ccncc2)cc1)c1cccc([N+](=O)[O-])c1	1	4	11	0	-1
Cc1cc(OC(C)C(=O)NNC(=O)Nc2ccc(F)cc2F)cc(C)c1Cl (centres undefined)	2	8	19	5	0
CC(C)(C)OC(=O)[C@H](Cc1ccccc1)NC(=O)c1nc[nH]c1C(=O)N1CCNCC1	-1	2	.	.	0
O=C(N/C(=C\c1cccc([N+](=O)[O-])c1)C(=O)N1CCOCC1)c1ccc([N+](=O)[O-])cc1	2	-2	4	-5	-1
NC(=O)C1CC(=O)N(c2ccc(OCc3ccc([N+](=O)[O-])cc3)cc2)C1 (centres undefined)	3	2	47	28	0
COc1ccc(C(=O)/C=C/c2ccc(OCc3ccccc3)cc2)cc1CSCC(=O)O	1	.	55*	16	0
COc1cc2c(cc1OC)C(Cc1ccccc1[N+](=O)[O-])=NCC2	-3	.	.	.	0
CCN1C(=O)CCN(C2CCCC2)c2nc(Nc3ccc(C(=O)NC4CCN(C)CC4)cc3OC)ncc21	-6	.	.	.	8.2*
O=c1oc2cc(Cl)ccc2n1CSc1nc2ccccc2s1	4	40	104*	63	3
CCOc1ccc(-n2cc(C(=O)N3CCC(C)CC3)c3cc(OC)c(OC)cc3c2=O)cc1	-1	5	66*	23	-1
Cc1cc2cc(C)c(NCCNC(=O)c3cccc(F)c3)nc2cc1C	2	56*	27	3	-1
CCOC(=O)c1sc(Nc2nc(C)cc(OC)n2)nc1C	0	11	5	-2	4.5*
COc1ccc(-c2c(C)c3cc(O)ccc3oc2=O)cc1OC	2	3	67*	26	1
CCCNC(=O)C[C@@H]1C[C@H]2c3cc(NC(=O)c4ccc5c(c4)OCO5)ccc3O[C@H]2[C@@H](CO)O1	0	.	.	.	2
CCc1cc2c(NCCC(=O)O)nc(C)nc2s1	0	33	-70	-60*	-1
Cc1ccc(-c2onc3ccc(C(=O)/C=C/N(C)C)cc23)cc1	0	3	-13	-14	-2
COc1ccc(-n2nc3cc(C)c(NC(=O)CC(C)C)cc3n2)cc1	.	.	1	-1	.
O=S(=O)(c1ccc(Cl)c(C(F)(F)F)c1)N1CCN(CC(O)COc2ccccc2F)CC1 (centres undefined)	0	1	3	8	1
CCc1nc2ccc(C(=O)Nc3ccc(OC)c(OC)c3)cn2c1N(C)Cc1nccs1	-2	.	.	.	.
COc1ccccc1NC(=O)COc1ccccc1	2	8	-5	10	3
SMILES	GAA850 FXN act	AHR act	HSF1 activator	HSF1 inh	NR0B1 inh
O=C(Nc1cccnc1)C1CCC(CNS(=O)(=O)c2cccc3nsnc23)CC1 (centres undefined)	1	5	11	-2	1
Cc1ccc(S(=O)(=O)N2CCOCC2)cc1NCC(=O)Nc1ccc(OC(F)(F)F)cc1	0	0	.	.	0
COc1ccc2cc(CN(Cc3ccco3)C(c3nnnn3C3CCCCC3)C(C)C)c(=O)[nH]c2c1 (centres undefined)	3	1	70*	27	0
CN(C)CCOC(=O)CCCCCCCCC(=O)OCCN(C)C	-1	-2	0	6	1
CCOC(=O)c1c(C)c(C(=O)Nc2ccc3c(c2)OCCO3)c(C)n1CC	-5	5	5	-7	-2
O=C(O)CC1(CC(=O)Nc2nccs2)CCCCC1	1	.	.	.	1
CCNC(=S)NN=C1c2ccccc2-c2ccccc21	2	45	2	3	-2
